This is a sample that favours compounds with a hit; in the whole collection about 4.8% have one here.
MPTP inh – blocks calcium-induced mitochondrial swelling; inhibition, % at 10 µM; 360,000 compounds, 1.4% hits; isolated mouse mitochondria, Ca2+ swelling absorbance, 30 min;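 active means inhibition of 50% or more, scaled per plate between neutral and stimulator controls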
Mdm2-MdmX inh – inhibitors of human Mdm2/MdmX interaction. O15151+Q00987. SaOS-2 split-luciferase Mdm2/MdmX complementation, luminescence. inhibition, % at 8 µM. 330,000 compounds, 3% hits. AID 485346;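 active means inhibition of at least 50% at 8 µM in the primary screen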
Beta apoptosis – beta cell apoptosis inhibition; INS-1E cytokine-induced death, ATP luminescence, 48 h; percent of positive-control rescue, neutral wells zero; protection from apoptosis, % (concentration not given with the values); AID 435005; 300,000 compounds, 0.8% hits;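 active means Every replicate reaches about 75%, or at least half do and their mean reaches it too, limit read from the data; inconclusive means At least half of replicates reach the limit but their mean does not; inactive means Under half of replicates reach the limit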;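 further: higher means more ATP so stronger rescue from cytokine killing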
CSC inhib – cancer stem cell inhibition; inhibition, % at 7.5 µM; 300,000 compounds, 1.1% hits; cancer stem cell-like cells viability, luminescence; AID 2717; in the data active means inhibition above about 75%; inconclusive means no clear call, values can overlap the other calls; tested in HMLE shEcad cells
Calb FLC – affects C. albicans growth with fluconazole; C. albicans CaCi-2 (fluconazole-resistant clinical isolate) + fluconazole, Alamar Blue growth, 48 h; growth inhibition, % (concentration not given with the values); 300,000 compounds, 0.57% hits;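 active means growth inhibition above about 58% in most replicates, limit read from the data, passing the limit was not always enough; inconclusive means exactly half the replicates above a set limit; inactive means most replicates below a set limit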;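 further: all wells also contain fluconazole at 8 µg/ml as a sub-toxic cotreatment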
Mdm2-MdmX conf – human Mdm2/MdmX binding inhibition, confirmed. inhibition, % at 8 µM. luminescent assay. 10,000 compounds, 55% hits. shares compounds with Mdm2-MdmX inh; in the data active means inhibition above about 40%
Full FLuc ctr – counter-screen for Mdm2/MdmX inhibitors: full-length luciferase | shares compounds with Mdm2-MdmX inh | SaOS-2 full-length luciferase counterscreen, luminescence | inhibition, % at 8 µM | 6,200 compounds, 77% hits;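 active means mean inhibition at 8 µM reaching about 37%, which flags the compound as non-specific, limit read from the data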;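 further: p53-null SaOS-2 cells with luciferase driven by a doxycycline-inducible promoter; compound on cells about two nights before reading with doxycycline added after day one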
Of the large screens only hits and unclear results are named; the others gave an inactive call (follow-up assays come after a bar, where shown).

O=C(NC1CC1)c1c(O)c2ccccc2[nH]c1=O	Mdm2-MdmX inh 59 | Mdm2-MdmX conf inactive
COc1ccc(NC(=S)Nc2cccc(Cl)c2Cl)cc1OC	none
CCN1C(=O)[C@H]2[C@@H](c3ccc(-c4cccc(Cl)c4)c(OC)c3)N[C@@](Cc3ccccc3)(C(=O)OC)[C@H]2C1=O	Mdm2-MdmX inh 52.3 | Mdm2-MdmX conf inactive | Full FLuc ctr 54.3
CCCc1cc(C(=O)N2CCCC(N3CCN(c4ccccc4F)CC3)C2)n(C)n1 (configuration not stated)	none
O=C(CSc1nnc(CNC(=O)c2ccc(F)cc2)o1)NCc1ccc2c(c1)OCO2	none (no result: Calb FLC)
O=C(CSc1ccc2ccccc2n1)N/N=C/c1ccccc1O	Mdm2-MdmX inh 61 | Mdm2-MdmX conf 68 | Full FLuc ctr 74
CNC(=O)CN(c1ccc(C23CC4CC(CC(C4)C2)C3)cc1)S(C)(=O)=O	Calb FLC inconclusive
COc1cc(Nc2c3c(nc4ccccc24)CCC3)cc(OC)c1OC	Mdm2-MdmX inh 88 | Mdm2-MdmX conf 74 | Full FLuc ctr 63
CCS(=O)(=O)c1nc2ccccc2n1Cc1ccccc1Cl	Mdm2-MdmX inh 68.7 | Mdm2-MdmX conf inactive
Cc1nc2cc(OC3(C)CCN(Cc4ccc(OC(F)(F)F)cc4)C3)ccc2s1 (configuration not stated)	none (no result: Mdm2-MdmX inh, Beta apoptosis, CSC inhib, Calb FLC)
CC(C)(C)c1nc2scc(-c3ccc(Cl)cc3)c2c(=O)o1	none
O=C(NCCCc1ccccc1)c1ccc(CS(=O)Cc2ccccc2Cl)o1 (configuration not stated)	none
CCOC(=O)C(C)On1c(-c2ccccc2)nc2ccc([N+](=O)[O-])cc21 (configuration not stated)	none
CC1(C(=O)NS(=O)(=O)c2ccc3c(c2)CCO3)CCN1C(=O)COc1ccc(Cl)cc1 (configuration not stated)	none (no result: Mdm2-MdmX inh, Beta apoptosis, CSC inhib, Calb FLC)
CC(C)NC(=O)C1(C)CSCC(=O)N1CCOc1ccccc1 (configuration not stated)	none (no result: Mdm2-MdmX inh, Beta apoptosis, CSC inhib, Calb FLC)
COc1ccc(C(C[N+](=O)[O-])c2c(-c3ccccc3)cc3ccccn23)c(OC)c1 (configuration not stated)	Mdm2-MdmX inh 53 | Mdm2-MdmX conf inactive | Full FLuc ctr 71
N#Cc1ccc(S(=O)(=O)N2CCCCC2c2cc(C(=O)NCc3cccnc3)no2)cc1 (configuration not stated)	none (no result: Mdm2-MdmX inh, Beta apoptosis, CSC inhib, Calb FLC)
O=C(Nc1nnc(SCc2ccc(F)cc2)s1)c1ccccn1	Mdm2-MdmX inh 82.1, Calb FLC 103.1 (no result: Beta apoptosis, CSC inhib) | Mdm2-MdmX conf 69.2 | Full FLuc ctr 41.1
CN1CCN(c2ccccc2NC(=O)c2ccc(-c3ccc(Cl)c(Cl)c3)o2)CC1	Mdm2-MdmX inh 58, CSC inhib 90 | Mdm2-MdmX conf inactive
COc1ccccc1/C=C(\NC(=O)c1ccc(OC)c(OC)c1)C(=O)Nc1cc([N+](=O)[O-])ccc1C	Mdm2-MdmX inh 58.9 | Mdm2-MdmX conf inactive
CCc1ccc(-c2nc(CS(=O)CC(=O)NCc3ccc4c(c3)OCO4)c(C)o2)cc1 (configuration not stated)	none
CCC(C)[C@H](NC(=O)[C@@H]1CSC2c3ccccc3C(=O)N21)C(=O)NCc1ccncc1 (some centres not stated)	none
COc1ccc(NC(=O)COC(=O)C2CC2)c(OC)c1	none (no result: Calb FLC)
O=c1ccc(-c2ccc(S(=O)(=O)Nc3cccc(Br)c3)o2)n[nH]1	none
COc1c(/C=N/Nc2ccc([N+](=O)[O-])cc2[N+](=O)[O-])c(C)nn1-c1ccccc1	Mdm2-MdmX inh 54 | Mdm2-MdmX conf inactive
COc1ccc(S(=O)(=O)C(C#N)c2nc3ccccc3nc2N2CCCC(C)C2)cc1 (configuration not stated)	none
O=C(CCN1C(=O)/C(=C\c2ccccc2)SC1=S)N1CCCCC1	Mdm2-MdmX inh 56.5 | Mdm2-MdmX conf 72.2 | Full FLuc ctr 61.5
CC(C)CCN1CC(=O)N2[C@@H](Cc3c([nH]c4ccccc34)C2(C)C)C1=O	none
CCn1c(C(=O)O)c(CC(=O)Nc2ccccc2OC)c2ccccc21	none
O=C(NC1CCCCC1)C(c1ccnc2ccccc12)n1c(=O)c(-c2ccccc2)nc2ccccc21 (configuration not stated)	none (no result: Mdm2-MdmX inh, Beta apoptosis, CSC inhib, Calb FLC)
O=C(COC(=O)CN1C(=O)C2CCCCC2C1=O)Nc1c(Cl)cccc1Cl (configuration not stated)	none (no result: CSC inhib, Calb FLC)
CCOc1ccc(Cl)cc1-c1cc(C(=O)Nc2ccc(C(C)C)cc2)[nH]n1	none (no result: Mdm2-MdmX inh, Beta apoptosis, CSC inhib, Calb FLC)
N#Cc1cc2c(nc1SCC(=O)N1CCOCC1)CCCCC2	Mdm2-MdmX inh 81.1 (no result: Beta apoptosis, CSC inhib) | Mdm2-MdmX conf 85.5 | Full FLuc ctr 115.4
Cc1ccc2nc(-c3ccccc3)c(Cc3ccccc3C(F)(F)F)n2c1	none (no result: Mdm2-MdmX inh, Beta apoptosis, CSC inhib, Calb FLC)
Cc1cc(OCC(=O)N2CCN(c3ccccc3)CC2)c2c(C)c(C)c(=O)oc2c1	Mdm2-MdmX inh 64 | Mdm2-MdmX conf 67 | Full FLuc ctr 87
O=C1/C(=C/c2cccs2)SC(=S)N1CCCC(=O)N(CCO)c1ccccc1	Mdm2-MdmX inh 53 | Mdm2-MdmX conf inactive
CCOC(=O)N1CCN(S(=O)(=O)c2ccc(C(=O)NNc3nc4cc(C)cc(C)c4s3)cc2)CC1	Mdm2-MdmX inh 79, Beta apoptosis 84, CSC inhib 103 | Mdm2-MdmX conf 46 | Full FLuc ctr 47
COc1cc(Cl)ccc1OC1(C)CCN(Cc2ccc(-c3ccccn3)cc2)C1 (configuration not stated)	none (no result: Mdm2-MdmX inh, Beta apoptosis, CSC inhib, Calb FLC)
O=C(O)c1cc(S(=O)(=O)Nc2ccc3c(c2)OCCO3)c(Cl)cc1Cl	Mdm2-MdmX inh 54.9 | Mdm2-MdmX conf 42.4 | Full FLuc ctr 66.9
COc1ccc(/C=N/NC(=O)c2cccnc2)cc1COc1ccc([N+](=O)[O-])c(C)c1	Mdm2-MdmX inh 52.4 | Mdm2-MdmX conf 54.6 | Full FLuc ctr 47.7
CCC[C@H](CN[C@@H](CNC)[C@H](C)CC)NCCc1cc(C(F)(F)F)cc(C(F)(F)F)c1	Mdm2-MdmX inh 97 | Mdm2-MdmX conf 100 | Full FLuc ctr 52
COc1cc(C(=O)NC(=S)N(CCc2ccccc2)CCc2ccccc2)cc(OC)c1OC	Mdm2-MdmX inh 51.8, Calb FLC 92.8 (no result: Beta apoptosis) | Mdm2-MdmX conf 52.5 | Full FLuc ctr 50.0
Cn1c(=O)c2c(nc(NCC3CCCC(CN)C3)n2Cc2ccc(Cl)cc2Cl)n(C)c1=O (configuration not stated)	Mdm2-MdmX inh 58.0 | Mdm2-MdmX conf 42.3 | Full FLuc ctr 65.4
COc1ccc(S(=O)(=O)/N=C2/C=CC(=O)C(C)=C2C)cc1	none
COc1ccc(OC)c(CN2C(=O)c3ccccc3C2c2nnnn2-c2ccc3c(c2)OCCO3)c1 (configuration not stated)	none (no result: Mdm2-MdmX inh, Beta apoptosis, CSC inhib, Calb FLC)
COc1ccc(/C=C2\CCC/C(=C\C=N\N(C)C)C2=O)cc1	Mdm2-MdmX inh 95, CSC inhib 86 | Mdm2-MdmX conf 51 | Full FLuc ctr inactive
O=C(C(=O)N1CCN(c2ccncc2)CC1)c1cccc(Br)c1	none (no result: Mdm2-MdmX inh, Beta apoptosis, CSC inhib, Calb FLC)
Cc1ccc(NC(=O)Cc2ccc(-c3ccccc3)cc2)nc1	Mdm2-MdmX inh 75.1 | Mdm2-MdmX conf 45.0 | Full FLuc ctr 80.2
COc1ccc(-c2cc3ccccc3oc2=O)cc1NC(=O)c1ccc(Br)o1	Mdm2-MdmX inh 59 | Mdm2-MdmX conf inactive | Full FLuc ctr inactive
Cc1[nH]c(N=Nc2ccccc2)nc1N=Nc1ccccc1	Mdm2-MdmX inh 77.2, Beta apoptosis 99.9, CSC inhib 105.0 | Mdm2-MdmX conf 83.5 | Full FLuc ctr inactive

High-throughput results: PubChem BioAssay, several laboratories
